Source: PubChem BioAssay (National Center for Advancing Translational Sciences (NCATS))
HT1080 IDH1KD tx: toxicity to HT-1080 IDH1 knockdown cells (counter line); HT-1080 IDH1 knockdown viability, ATP luminescence, 48 h; Potency, µM (titrated, usually from 46.1 µM), without a hit: at the top dose activity, negative = toxicity, most hits filed as cytotoxic; 360,000 tested, 2% active;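 further: potency means the concentration at half of the fitted maximal effect; 0% = DMSO wells and -100% = cell-free medium wells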
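IDH1KD HT-1080 cells, 750/well, RPMI + 5% FBS; compound pinned after 2 h settling; 48 h, 37 °C; CellTiter-Glo luminescence; % activity normalised to DMSO and no-cell wells; curves fitted, classed by r2 and efficacy.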
DT40 TDP1 CPT: DT40-hTDP1 cell growth loss with CPT; chicken DT40 Tdp1-/-;hTDP1 cells + 20 nM CPT, ATP luminescence, 48 h; Potency, µM (highest dose often 46.2 µM), for the others: at the top dose activity change, negative = growth inhibition, most hits filed as inhibitors; 420,000 tested, 12% active; AID 686979; further: potency means the concentration at half of the fitted maximal effect; nearly all actives have a fitted effect of over 55% in size
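Chicken DT40 Tdp1-/- cells complemented with human TDP1, 400 cells/well, exposed to compounds plus 20 nM camptothecin for at least 48 h at 37 C; viability read as ATP content by CellTiter-Glo luminescence.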
12-LOX inh: blocks human arachidonate 12S-lipoxygenase; 580,000 tested, 1.1% active; AID 1671190; Potency, µM (doses to about 108 µM), without a hit: top-dose activity change, negative = inhibition, usual class: inhibitors; purified 12hLO, xylenol orange hydroperoxide absorbance; further: potency means the concentration at half of the fitted maximal effect
Target sequence (P18054 whole entry, looked up): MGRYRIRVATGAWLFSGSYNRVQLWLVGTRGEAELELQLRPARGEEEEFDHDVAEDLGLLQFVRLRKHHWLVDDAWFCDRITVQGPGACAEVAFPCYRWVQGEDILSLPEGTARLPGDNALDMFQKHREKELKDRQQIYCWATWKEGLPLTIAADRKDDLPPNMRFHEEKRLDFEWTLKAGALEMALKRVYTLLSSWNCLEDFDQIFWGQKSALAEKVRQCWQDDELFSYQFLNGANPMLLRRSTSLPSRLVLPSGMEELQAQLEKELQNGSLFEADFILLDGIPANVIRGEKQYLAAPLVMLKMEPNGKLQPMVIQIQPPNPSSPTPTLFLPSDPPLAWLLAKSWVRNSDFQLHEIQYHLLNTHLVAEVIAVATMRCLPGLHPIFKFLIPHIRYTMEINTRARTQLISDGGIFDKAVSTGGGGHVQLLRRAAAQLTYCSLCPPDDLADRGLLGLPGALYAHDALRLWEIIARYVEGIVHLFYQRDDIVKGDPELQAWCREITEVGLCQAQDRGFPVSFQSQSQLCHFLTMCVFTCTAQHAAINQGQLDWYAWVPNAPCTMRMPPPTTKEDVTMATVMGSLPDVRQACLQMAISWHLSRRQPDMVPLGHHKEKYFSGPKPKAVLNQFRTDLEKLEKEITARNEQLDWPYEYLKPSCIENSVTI
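Purified human 12hLO at 150 nM in 25 mM Hepes, 0.01% Triton X-100, pH 7.0, preincubated 15 min at room temperature with compound. Reaction started with 40 uM arachidonic acid, 30 min at room temperature. Hydroperoxide measured by Fe-xylenol orange, 573/405 nm absorbance ratio.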
HT1080NT lethal: kills 2HG-producing HT-1080-NT fibrosarcoma cells; HT-1080-NT fibrosarcoma viability, CellTiter-Glo ATP luminescence, 48 h; Potency, µM (titrated, usually from 46.1 µM), without a hit: at the top dose activity, negative = less viability, actives largely listed as cytotoxic; 360,000 tested, 1.6% active; AID 686970;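 further: NT is the 2HG producing partner of a matched IDH1 knockdown line; potency means the concentration at half of the fitted maximal effect; 0% = DMSO-treated cells and -100% = media-only wells without cells; nearly all actives have a fitted effect of over 55% in size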
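HT-1080-NT; 750 cells/well; 5% FBS RPMI; 48 h compound, 37 degrees C; CellTiter-Glo luminescence; curve fitting and curve-class assignment.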
DT40 TDP1 no CPT: qHTS for Inhibitors of human tyrosyl-DNA phosphodiesterase 1 (TDP1): qHTS in cells in absence of CPT; DT40 Tdp1-/- hTDP1 cells, no CPT, ATP luminescence, 48 h; Potency, µM (doses to about 46.2 µM), inactives show at the top dose activity change, negative = growth inhibition, usual class: inhibitors; 420,000 tested, 15% active; AID 686978, 2013; further: potency means the concentration at half of the fitted maximal effect; nearly all actives have a fitted effect of over 55% in size
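DT40 Tdp1-/-;hTDP1 cells, no CPT (DMSO vehicle only), 400 cells/well; compounds pin-transferred; ≥48 hr, 37 °C; CellTiter-Glo 30 min RT dark, luminescence read.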
IL1B secr inh: inflammasome signaling inhibition, IL-1 beta readout | THP-1 LPS/ATP IL-1B secretion, AlphaLISA, 16 h; active compounds read low | activity change, % at 57.5 µM | AID 743279 | 360,000 tested, 4.7% active; in the data active means activity change below about -50%; inconclusive means mostly about -30% to -49%
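THP-1 cells pretreated 1 hr with compounds (up to 57.5 uM final), then stimulated with LPS (250 ng/mL final) plus ATP (1.25 mM final); secreted IL-1B measured by AlphaLISA after 16 hr, decreased signal indicating inhibition.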
Numbers without * were called inactive; ? = inconclusive; / = no result shown; [ ] = remark or other dose. Many of the other results were omitted from the sample, so hits are more common in it than they were. Unless noted, the call rests on the fitted dose curve; in most records, active means well fitted curve in the direction sought with a large enough effect; inconclusive means small, poorly fitted or top-dose-only effect, or another doubt; inactive means no such curve, though single readings can be large; an effect the other way counts as inactive or inconclusive. Unless noted, on the % scale 0 is the no-effect control and ±100 the full control effect.

SMILES	HT1080 IDH1KD tx	DT40 TDP1 CPT	12-LOX inh	HT1080NT lethal	DT40 TDP1 no CPT	IL1B secr inh
CCC(CC)C(=O)N(C)c1c(C)nc2c(OCC=C(C)C)cccn12	14.6µM*	13µM*	21.0%	?	16.4µM*	85.0
N#C/C(=C(/O)CCl)c1nc(-c2ccccc2)cs1	-29.8%	13µM*	?	-27.7%	14.6µM*	-56.6*
O=S(=O)(c1ccc(Cl)cc1)N1CCN(c2nc(-c3cccs3)nc3ccccc23)CC1	25.0%	-3.5%	-2.5%	22.3%	?	17.8
COC(=O)COc1ccc(S(=O)(=O)Nc2cc([N+](=O)[O-])ccc2C)cc1	11.5%	0.5%	2.5%	0.1%	-4.6%	39.0
Cc1c(C(=O)NCCCc2ccncc2)cnn1-c1nccc(-c2ccccc2F)n1	/	-6.6%[9.04 µM]	-1.0%	/	18.4µM*	/
O=C(CN1CCN(S(=O)(=O)N2CCCCCC2)CC1)Nc1ccc(F)cc1	-13.1%	1.6%	-9.2%	-12.2%	-17.8%	-15.0
CCOC(=O)C1CCCN(S(=O)(=O)c2ccc(Br)s2)C1 (configuration not stated)	-3.9%	?	-11.9%	4.2%	-14.0%	0.0
OC(CN1CCCCC1)CN(c1ccccc1)c1ccccc1 (configuration not stated)	-10.3%	?	12.1%	-4.2%	25.9µM*	-18.6
O=C(N/N=C/c1ccc2c(c1)OCO2)c1sc2cc(Cl)ccc2c1Cl	-3.5%	5.8µM*	9.7%	-6.7%	5.17µM*	21.4
